# Results reported in PubChem BioAssay (NCI).
# The panel holds about 83,000 compounds, 20% with a hit somewhere; the sample as a whole holds those more often.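 Treatment: one concentration, 48 hours, 96-well format. Scoring: percent growth, with anything below 10 considered active.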 Values without a mark were called inactive. The source made the active and inactive calls.
# Tested on: HL-60(TB) leukemia
# Assay: NCI-60 one-dose screen, 48 h (100 = growth as untreated, 0 = no growth, -100 = all killed)
# Conditions: 10 µM unless noted
row,SMILES,growth
1,Nc1nn2c(-c3cc4cc(Br)ccc4oc3=O)ccnc2c1N=Nc1ccc(S(N)(=O)=O)cc1,104%
2,Clc1ccc(-c2nc3c4c(-c5ccccc5)c(-c5ccccc5)n(Cc5ccccc5)c4ncn3n2)cc1,-27.7% (active)
3,O=C(COc1ccc(NC(=O)Nc2ccc(Cl)cc2)cc1)N/N=C/c1ccccc1,45.8%
4,NS(=O)(=O)c1ccc(Nc2nc(SCC(=O)c3ccc(F)cc3)nc3ccccc23)cc1,63.7%
5,O=C1Nc2cc(Cl)ccc2/C1=C/c1cccc(OCc2ccccc2)c1,-25.3% (active)
6,CC(C)C[C@H](NC(=O)[C@@H]1CCCCCCCCCCC(=O)N[C@@H](CC(=O)N2CCC[C@@H]2C2CCCC2)C(=O)N1)B(O)O,-33.3% (active)
7,CC1=C(C(=O)OC(C)C)C(c2ccc(O)cc2)NC(=O)N1 (stereo not drawn),90.2%
8,CCOC(=O)C1NN(c2ccc(S(N)(=O)=O)cc2)c2nc3nc(-c4cccs4)cc(-c4cccs4)c3c(=O)n21 (stereo not drawn),96.2%
9,Cc1ccc(/C=C/C(=O)c2ccc(NC(=O)CSc3nnc(-c4c[nH]c5ccccc45)n3-c3ccccc3)cc2)cc1,75.5%
10,CCCCCCCCc1ccc(C(=O)Nc2ccc(C)cc2C(=O)O)cc1,92.2%
11,CN1CCc2c(sc3ncnc(N/N=C/c4cccc(Cl)c4Cl)c23)C1,-50.9% (active)
12,Cn1cc(-c2nnc(N)nc2-c2c[nH]c3ccccc23)c2cc(Br)cnc21,13.6%
13,CCCCSc1nc(Nc2ccc(C(C)=O)cc2)c(C#N)c(-c2ccc(OC)cc2)n1,88%
